Results taken from PubChem BioAssay (NCATS).
Inconclusive results are not listed. Values without a mark were called inactive. Calls of active or inactive are those of the source. Calls follow the shape of the full dose curve.
% is scaled to controls: 0 for no effect and ±100 for the full control effect; potency is read from the fitted curve at half-maximal effect.

Experiment: Natriuretic polypeptide receptor (hNpr1) antagonism - Pilot counterscreen GloSensor control cell line (AID 1347045)
Details: HEK293 cGMP GloSensor cells, SNP-stimulated luminescence, 20 min; series mostly up to 38.3 µM; activity change, negative = inhibition: at the top concentration
Description: F. Fan, B. F. Binkowski, B. L. Butler, P. F. Stecha, M. K. Lewis, K. V. Wood, Novel genetically encoded biosensors using firefly luciferase. ACS Chem Biol 3, 346-351 (2008).
PROTOCOL TABLE (as described by Inglese J, Shamu CE and Guy RK. 2007)
SEQUENCE No. (e.g., 1, 2, 3, etc.); […] (e.g., Cells, Incubation, Reagent, etc.); VALUE and DESCRIPTION.
1. Cells. Seed 1500 HEK293 cGMP-sensor cells per well in 4uL into Greiner 1536-well white/solid bottom high base, TC plates.
2. Incubation. Incubate plated cells at 37C in 5% CO2, 95% RH overnight.
3. Reagent. Add 1uL per well GloSensor reagent from Promega (2% final concentration) or CO2 independent media vehicle control to respective columns of Greiner 1536-well plates.
4. Incubation. Incubate plated cells at room temperature for 2 h, protect from light.
5. Compounds. Library compounds and DMSO vehicle control added at 23nL per well, transferred by Pin Tool.
6. Incubation. Incubate plated cells for 30 min. at room temperature, protect from light.
7. Detector. GloSensor baseline pre-read luminescence measured using CCD-based camera (Viewlux).
8. Compound. Add 1uL of sodium nitroprusside (SNP) to 50 uM final concentration to stimulate soluble guanylyl cyclase (GC) or CO2 independent media as vehicle control.
9. Incubation. Incubate treated cells at room temperature for 20 min., protect from light.
10. Detector. GloSensor post-SNP luminescence measured using CCD-based camera (Viewlux).
NOTES (numbers refer to Sequence numbers above; values are from representative experiments)
1. HEK293 cells expressing GIP/pGS-40F were grown to 85-95% confluence (48-72 h) in T175 culture flasks (CO2 independent media supplemented with 10% FBS, 1% Pen/Strep antibiotics, and 1 ug/mL puromycin). Trypsinize and harvest cells from T175 culture flasks and filter through 40 um cell strainer. Cells counted with Invitrogen Countess (30,000,000 - 50,000,000 cells/flask).
2. Cells incubated for 24 h. at 37C in 95% RH incubator with metal lid having gas-exchange holes.
3. Prepare GloSensor Reagent (Promega): Reconstitute GloSensor luciferase substrate by adding 8.2mL Hepes buffer to 250mg substrate, mix well, protect from light and stored at -80C. Prepare a fresh 12% GloSensor solution in CO2 independent supplemented plating media (see above). Mix well and store at ambient temperature, protected from light. 1uL 12% GloSensor Luciferase Reagent added (2% final concentration) to respective columns of 9 x 1536-well Greiner plate with BioRaptr, 1uL CO2 independent plating media added to respective columns as vehicle control with BioRaptr.
4. Cells incubated for 2 h. at ambient temperature, protected from light with metal lid having gas-exchange holes.
5. 23nL of LOPAC128 library compounds (7 plates) or DMSO vehicle control transferred to 9 Greiner white/solid bottom high base, TC plates in 7 interplate 1:5 titrations (see Yasgar, A. et al. 2008) with Pintool. Two of the 9 plates are DMSO-only in compound field at beginning and end of compound library-treated plates.
6. Cells incubated for 30-50 min. at ambient temperature protected from light with metal lid having gas-exchange holes.
7. Read GloSensor + Antagonist/Compound baseline Luminescence on the ViewLux [Exposure, 30 s; Gain, High; Speed, Slow; Binning, 2X]
8. SNP solution prepared at 500 mM (in H2O) stock concentration. From this a working dilution was prepared at 300 uM in CO2 Independent media. 1uL of 300 uM SNP (50 uM final concentration) or CO2 Independent media vehicle control dispensed into respective columns of 9 x Greiner 1536-well white/solid bottom, tissue culture plates with BioRaptr.
9. Cells incubated for 20 min. at ambient temperature, protected from light with metal lid having gas-exchange holes.
10. Read final luminescence on the ViewLux. [Exposure, 30 s; Gain, High; Speed, Slow; Binning, 2X.]
[…]
In the case of `O=C(OCCN1CCOCC1)C1(c2ccccc2)CCCCC1`, the “activity change, negative = inhibition” value is reported as 0.872%.
For `COc1ccc(-c2cc3ncc(C)n3c(Nc3ncccc3C(N)=O)n2)cc1OC`, the “activity change, negative = inhibition” value was 31.2%.
In the case of `c1ccc(C(NCCNC(c2ccccc2)c2ccccc2)c2ccccc2)cc1`, the Potency is reported as 13.1 µM (active).
In the case of `Oc1ccc(Cn2cc[nH]c2=S)cc1`, the “activity change, negative = inhibition” value is reported as -18.8%.
For `NC(N)=NC(N)=Nc1ccccc1`, the “activity change, negative = inhibition” value was 6.59%.
In the case of `CC1C(=O)N(C)C(=O)c2nc[nH]c21` (stereo not given), the “activity change, negative = inhibition” value is reported as -1.43%.
In the case of `O=c1ccn([C@@H]2O[C@H](COP(=O)(O)OP(=O)(O)O)[C@@H](O)[C@H]2O)c(=O)[nH]1`, the “activity change, negative = inhibition” value is reported as 12.3%.
For `CC(N)(Cc1ccc(O)c(O)c1)C(=O)O` (stereo not given), the “activity change, negative = inhibition” value was -13.3%.
For `CCN(CC)CCOC(=O)c1cc(Cl)c(N)cc1OC`, the “activity change, negative = inhibition” value was 11.3%.
With `CCCn1c(=O)c2[nH]c(C3CCCC3)nc2n(CCC)c1=O` the “activity change, negative = inhibition” value was 0.234%.
With `CCC1(O)CC2CN(CCc3c([nH]c4ccccc34)[C@@](C(=O)OC)(c3cc4c(cc3OC)N(C)C3[C@]45CCN4CC=C[C@@](CC)([C@@H](OC(C)=O)[C@]3(O)C(=O)OC)[C@H]45)C2)C1` (stereo not given in full) the “activity change, negative = inhibition” value was -1.06%.
With `C[N+](C)(C)CC=O` the “activity change, negative = inhibition” value was 1.78%.
In the case of `C=CCNc1ncnc2ccc(Br)cc12`, the “activity change, negative = inhibition” value is reported as 20.8%.
For `NC(N)=N[C@@H](CCC(=O)O)C(=O)O`, the “activity change, negative = inhibition” value was 2.01%.
In the case of `CCCn1c(=O)c2[nH]c(-c3ccc(S(=O)(=O)O)cc3)nc2n(CCC)c1=O`, the “activity change, negative = inhibition” value is reported as -1.79%.
With `NC1(C(=O)O)CCc2cc(C(=O)O)ccc21` (stereo not given) the “activity change, negative = inhibition” value was 2.41%.
With `CC(C)C[C@H](NC(=O)[C@H](O)[C@H](N)Cc1ccccc1)C(=O)O` the “activity change, negative = inhibition” value was 3.56%.
In the case of `COC(=O)C1=C(C)NC(C)=C([N+](=O)[O-])C1c1ccccc1C(F)(F)F` (stereo not given), the “activity change, negative = inhibition” value is reported as 0.403%.
For `CCCC[C@@]1(C2CCCC2)Cc2cc(OCC(=O)O)c(Cl)c(Cl)c2C1=O`, the “activity change, negative = inhibition” value was -6.5%.
With `CC(/C=C/c1cccc(Oc2ccc(F)cc2)c1)N(O)C(N)=O` (stereo not given) the “activity change, negative = inhibition” value was -6.47%.
In the case of `O=C(O)C1=CCNCC1`, the “activity change, negative = inhibition” value is reported as 4.66%.
For `CCCCCC[C@@H]([C@@H](C)O)n1cnc2c(N)ncnc21`, the “activity change, negative = inhibition” value was -3.31%.
For `N=C(N)SCCN`, the “activity change, negative = inhibition” value was 6.54%.
In the case of `c1ccc(CN2CCC3(CCCc4ccccc43)CC2)cc1`, the “activity change, negative = inhibition” value is reported as 41.9%.
For `CCCCS(=N)(=O)CC[C@H](N)C(=O)O` (stereo not given in full), the “activity change, negative = inhibition” value was -0.162%.
With `Cc1ccccc1/C=C/C1=NCCN1` the “activity change, negative = inhibition” value was -1.75%.
In the case of `C[C@]12C=CC(=O)C=C1CC[C@@H]1C2=CC[C@]2(C)[C@@H](C(=O)CN3CCN(c4cc(N5CCCC5)nc(N5CCCC5)n4)CC3)CC[C@@H]12`, the “activity change, negative = inhibition” value is reported as -6.42%.
With `Cc1cc(Cn2cnc3c2C[C@@H](C(=O)O)N(C(=O)C(c2ccccc2)c2ccccc2)C3)ccc1N` the “activity change, negative = inhibition” value was 6.17%.
For `C=CCN1CCc2c(cc(O)c(O)c2Cl)C(c2ccccc2)C1` (stereo not given), the “activity change, negative = inhibition” value was 4.86%.
In the case of `C#CCn1c(=O)c2c(ncn2C)n(C)c1=O`, the “activity change, negative = inhibition” value is reported as 3.34%.
For `NC1(C(=O)O)CC1`, the “activity change, negative = inhibition” value was 0.525%.
With `CCCCCCCCCC[Si](C)(C)CCC(=O)NC(Cc1ccc(C)cc1)c1ccccc1` (stereo not given) the “activity change, negative = inhibition” value was -0.143%.
In the case of `Cn1cc(C(F)(F)F)nc1-c1ccc(OCC(O)CNCCOc2ccc(O)c(C(N)=O)c2)cc1` (stereo not given), the “activity change, negative = inhibition” value is reported as 1.72%.
For `CC(N)(Cc1ccc(O)cc1)C(=O)O` (stereo not given), the “activity change, negative = inhibition” value was 0.415%.
In the case of `CC1CCN=C(N)S1` (stereo not given), the “activity change, negative = inhibition” value is reported as 5.57%.
For `Nc1ccc(N2C(=O)c3ccccc3C2=O)c(Cl)c1`, the “activity change, negative = inhibition” value was 4.9%.
With `NC[C@@H]1O[C@H](c2ccccc2)Cc2c1ccc(O)c2O` the “activity change, negative = inhibition” value was 4.62%.
In the case of `CN(C)C(=O)/N=N/C(=O)N(C)C`, the “activity change, negative = inhibition” value is reported as 27.6%.
With `O=C(O)c1cc(=O)cc(C(=O)O)[nH]1` the “activity change, negative = inhibition” value was 15.1%.
In the case of `Cc1cc2c(cc1Cl)N(C(=O)Nc1ccnc3ccccc13)CC2`, the “activity change, negative = inhibition” value is reported as -19.7%.
